Rows were chosen to be rich in hits. Some 4.1% of all compounds tested hit in one or more screens of this group.
FMDV inh – antivirals against foot and mouth disease virus; 410,000 compounds, 1.2% hits; AID 1159524; Potency, µM (top dose mostly 57.9 µM), for the others: at the top dose activity change, negative = inhibition, most hits filed as inhibitors; FMDV antiviral cell-based qHTS; calls by dose curve; tested in HEK293T cells; note: read-out not given here; nearly all actives have a fitted effect of over 45% in size
AmpC inh no detg – inhibitors of E. coli AmpC beta-lactamase without detergent | AmpC nitrocefin hydrolysis, absorbance 480 nm, 0.0001% Triton | Potency, µM (titrated, usually from 57.1 µM), for the others: at the top dose activity change, negative = inhibition, actives largely listed as inhibitors | AID 485341 | 330,000 compounds, 0.52% hits;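 note: plate controls were no compound for no effect and no enzyme for full effect; nearly all actives have a fitted effect of over 20% in size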
Target sequence (P00811 whole entry, looked up): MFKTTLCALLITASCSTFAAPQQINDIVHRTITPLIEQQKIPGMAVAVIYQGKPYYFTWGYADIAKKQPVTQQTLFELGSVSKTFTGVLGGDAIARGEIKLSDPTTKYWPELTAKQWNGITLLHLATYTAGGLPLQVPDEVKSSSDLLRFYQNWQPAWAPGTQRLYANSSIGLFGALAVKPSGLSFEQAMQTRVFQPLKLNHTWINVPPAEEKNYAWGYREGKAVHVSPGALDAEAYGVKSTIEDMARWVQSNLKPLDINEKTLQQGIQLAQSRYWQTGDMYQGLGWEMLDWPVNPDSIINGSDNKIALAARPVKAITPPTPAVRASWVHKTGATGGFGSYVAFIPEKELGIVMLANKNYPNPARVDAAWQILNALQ
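20 mM phosphate pH 7.0 + 0.01% (detergent screen) or 0.0001% Triton X-100; 5.3 nM AmpC reagent; cpd preinc 15 min RT; nitrocefin (800 uM stock) to start; A480 q20 s × 4 min; Activity was normalised to no-enzyme and no-compound control wells.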
Sm TGR block – blocks Schistosoma mansoni thioredoxin glutathione reductase | Potency, µM (highest dose often 114 µM), for inactives: at the top dose activity change, negative = inhibition, most hits filed as inhibitors | AID 485364 | purified TGR, DTNB reduction, TNB absorbance 405 nm | 360,000 compounds, 3% hits | Q962Y6; note: nearly all actives have a fitted effect of over 60% in size
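Kinetic colorimetric format: TGR-catalysed, NADPH-driven DTNB reduction monitored via TNB absorbance. Enzyme dispensed at 20 nM; compound exposure 15 min at room temperature before reaction start.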
AmpC detergent – blocks E. coli AmpC beta-lactamase in detergent assay; P00811; AmpC hydrolysis of nitrocefin, absorbance 480 nm, 0.01% Triton; Potency, µM (doses to about 114 µM), for inactives: at the highest dose activity change, negative = inhibition, hits mostly inhibitors; 370,000 compounds, 0.041% hits;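 note: 0% = no-compound wells and -100% = no-enzyme wells; nearly all actives have a fitted effect of over 25% in size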
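AmpC (5.3 nM in the dispensed reagent) in 20 mM phosphate pH 7.0 with 0.01% (detergent screen) or 0.0001% Triton X-100 was preincubated with compounds for 15 min at room temperature. Nitrocefin was then added from an 800 uM solution, and hydrolysis was followed at 480 nm.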
AMA1-RON2 inh – disrupts binding of P. falciparum AMA1 to RON2; AlphaScreen AMA1-biotinylated RON2 peptide binding; Potency, µM (titrated, usually from 58.2 µM), for inactives: top-dose activity change, negative = inhibition, hits mostly inhibitors; 360,000 compounds, 0.2% hits; AID 720542;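 note: 0% = vehicle wells and -100% = peptide control; nearly all actives have a fitted effect of over 45% in size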
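AMA1 (3D7) with his tag at 25 nM final met compounds first, then biotinylated RON2 peptide at 25 nM; detection used donor plus acceptor beads, 10 µg/mL apiece, read by AlphaScreen after 30 min at room temperature.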
* = called active by the depositor; ? = inconclusive; / = not tested or not shown. Unless noted, calls come from the whole dose curve; as a rule, active = well fitted curve in the direction sought with a large enough effect; inconclusive = small, poorly fitted or top-dose-only effect, or another doubt; inactive = no such curve, though single readings can be large; an effect the other way counts as inactive or inconclusive. Unless noted, % is set by controls: 0 for no effect and ±100 for the full control effect; potency is the fitted concentration of half-maximal effect.

SMILES	FMDV inh	AmpC inh no detg	Sm TGR block	AmpC detergent	AMA1-RON2 inh
Cc1c(C(=O)N2CCCCC2)sc2ncnc(NCCN(C)C)c12	10%	/	/	/	/
COc1ccc(NC(=O)NCC2CCN(Cc3ccccc3F)CC2)c(OC)c1	16%	/	5%	-4%	/
O=C(c1cc2nc(-c3ccco3)cc(C(F)(F)F)n2n1)N1CCN(Cc2ccccc2)CC1	10%	165%	50µM*	-11%	2%
Cc1ccc2c(c1)C1CCCC3C1N2CC(=O)N3Cc1ccccc1 (centres undefined)	/	-35%	50µM*	?	/
Cc1ccc2c(c1)COc1c3ccc(C(=O)O)cc3nn1-2	10µM*	-11%	-7%	?	2%
Cc1nc2cccnc2n1-c1cccc(C(=O)NCCN(C)C)c1	-6%	/	-2%	11%	/
CC(C)(C)c1ccc(C(=O)NNC(=S)NCc2ccco2)cc1	4%	-18%	-2%	2%	78%
Cc1cc(NC(=S)NC(=O)c2ccco2)c2ccccc2n1	?	-32%	?	-5%	36%
CN1CC(=O)N(CC(=O)Nc2ccc(OC(F)(F)F)cc2)c2ccccc2C1=O	-12%	/	-1%	0%	/
COc1cccc(CNc2ncnc3sc(C(=O)N4CC5CCC4C5)c(C)c23)c1OC (centres undefined)	2%	/	/	/	/
COc1ccc(N2C(=O)CC(N3CCOCC3)C2=O)cc1 (centres undefined)	-11%	-19%	25µM*	?	0%
CC(C)CN(Cc1c(O)ccc2ccccc12)CC(C)C	-11%	-36%	/	0%	-14%
O=C(/C=C/c1ccc(N2CCCCC2)c([N+](=O)[O-])c1)c1ccc(S(=O)(=O)N2CCCC2)cc1	20µM*	-26%	0%	-12%	-7%
CC(C)(C)c1ccc(Oc2nc3ccccn3c(=O)c2/C=C(\C#N)c2nc3ccccc3[nH]2)cc1	-6%	/	-2%	16%	/
COC(=O)c1cccnc1N1CCN(c2ccccc2F)CC1	0%	0.16µM*	-6%	4%	25%
CO/N=C(/C(=O)N[C@@H]1C(=O)N2C(C(=O)O)=CCS[C@H]12)c1cnc(N)s1	/	-34%	-27%	50µM*	/
O=S(=O)(c1ccccc1)N1CCN(S(=O)(=O)c2ccc(F)cc2)CC1	-10%	-18%	-21%	-21%	-2%
CCN(CC)c1nc2ccccc2nc1C(=O)Nc1ccc(C(C)=O)cc1	-22%	/	-7%	-5%	/
CCCOc1cccc(-c2cc(C(=O)N/N=C/c3ccccn3)c3ccccc3n2)c1	-25%	-8%	5%	?	91%
CCOC(=O)C(NC(=O)CCl)(Nc1sc(C)c(CC)c1C#N)C(F)(F)F (centres undefined)	?	-16%	16µM*	-9%	-1%
CCOC(=O)N1CCN(C(=O)c2ccc(CS(=O)(=O)c3c(Cl)cccc3Cl)o2)CC1	-27%	29%	45µM*	-13%	7%
O=C(O)C1C2C=CC(O2)C1C(=O)NCCC1=CCCCC1 (centres undefined)	-14%	63%	22µM*	5%	2%
CCOc1ccc(Nc2nc(N)nc(CCl)n2)cc1	13%	-29%	25µM*	-10%	51%
CN(C)c1ccc(/C=N/NC(=O)C2COc3ccccc3O2)o1 (centres undefined)	16%	-4%	16µM*	?	40%
O=C1CC(Nc2ccc(N3CCOCC3)cc2)C(=O)N1c1ccccc1F (centres undefined)	-10%	-28%	40µM*	?	-10%
O=C(NC1=C(Nc2ccc(Cl)cc2)C(=O)c2ccccc2C1=O)c1ccccc1	-17%	-29%	6.3µM*	1%	-5%
CC1(OC(=O)CCc2ccccc2)C(=O)C=C2C=C(c3ccc(C#N)cc3)N(Cc3ccco3)C=C2C1=O (centres undefined)	13%	221%	35µM*	-1%	-16%
O=C(C1=C[C@@H](c2csc3ccccc23)C[C@@H](OCCCCO)O1)N1CCN(Cc2ccc3c(c2)OCO3)CC1	-25%	201%	-10%	9%	-23%
COc1ccc(Nc2ncnc3c2cnn3C)c(OC)c1	-7%	/	12%	-3%	/
CCC(C)Sc1nc2c(cnn2-c2ccc(C)c(C)c2)c(=O)[nH]1 (centres undefined)	-4%	40µM*	3%	-14%	-2%
